In PubChem BioAssay (NCATS):
Records with an inconclusive call do not appear. Activity calls are given as the source filed them. Unless noted, calls follow the shape of the dose curve; as a rule, active = well fitted curve in the direction sought with a large enough effect; inconclusive = small, poorly fitted or top-dose-only effect, or another doubt; inactive = no such curve, though single readings can be large; an effect the other way counts as inactive or inconclusive.

Legend:
[1] = Cell Viability - BJ (AID 421; calls by dose curve;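 also: potency is read from the fitted curve at half-maximal effect; cells exposed to compound for 40 hours at 37 °C before readout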); details: BJ fibroblast viability, qHTS
How it was run: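 Luminescent ATP signal (CellTiter-Glo, 20 min at room temperature) served as the read-out of viable BJ cells after 40 hours of compound treatment. Responses were scaled between DMSO and 100 uM tamoxifen, and AC50 values were obtained by Hill modeling.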

[2] = Cell Viability - Jurkat (AID 426;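 active = dose-dependent loss of cell ATP signal giving a full or clear fitted curve, ranked by lower potency value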; also: potency is read from the fitted curve at half-maximal effect); details: qHTS
How it was run: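 Luminescent ATP read-out (CellTiter-Glo, 20 min at room temperature) after 40 hr compound exposure at 37 °C of Jurkat E6-1 cells, 5000/well. Decreased ATP taken as cytotoxicity; AC50 from standard Hill equation.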

[3] = Cell Viability - Hek293 (AID 427;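 active = compounds whose dose-response curve shows a full or clear partial loss of cell viability, called from curve shape rather than a numeric limit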;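 also: potency is read from the fitted curve at half-maximal effect; cells exposed to compound for 40 hours at 37 °C before reading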); details: qHTS
How it was run: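 Luminescent ATP read-out (CellTiter-Glo, 20 min RT) after 40 hr compound exposure at 37 °C in complete medium. Signal normalized to DMSO (basal) and 100 uM tamoxifen (100% inhibition); concentration-response fitted with the standard Hill equation to give AC50.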

[4] = Cell Viability - HepG2 (AID 433; calls by dose curve;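 also: potency is read from the fitted curve at half-maximal effect; potency for ATP loss meaning cytotoxicity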); details: qHTS
How it was run: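 HepG2 cells, 1500 per well, treated 40 hr at 37 °C in complete medium; viability from intracellular ATP by CellTiter-Glo luminescence. Normalized to DMSO and 100 uM tamoxifen; AC50 from Hill fit of qHTS concentration-response.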

[5] = Cell Viability - MRC5 (AID 434; calls by dose curve;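 also: potency is read from the fitted curve at half-maximal effect; potency reflects cytotoxicity seen as loss of intracellular ATP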); details: MRC5 lung fibroblast viability, qHTS
How it was run: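 AC50 values come from Hill-equation fits of intracellular ATP loss, measured by CellTiter-Glo luminescence. Normal lung fibroblasts (MRC5) had 40 hr compound treatment at 37 C, normalized between DMSO and 100 uM tamoxifen.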

[6] = Cell Viability - SK-N-SH (AID 435; calls by dose curve; also: potency is read from the fitted curve at half-maximal effect); details: SK-N-SH neuroblastoma cell viability qHTS
How it was run: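 SK-N-SH neuroblastoma cells (1500/well) treated 40 h at 37 °C in complete medium; viability read as cellular ATP by CellTiter-Glo luminescence. Normalized to DMSO and 100 uM tamoxifen; AC50 from Hill fits of qHTS concentration-response.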

[7] = molecular target: Mitogen-activated protein kinase 10 (Mus musculus) (UniProt Q61831); experiment: JNK3 AlphaScreen Assay (AID 530; active = well fitted curve in either direction with a large enough effect, not every such curve was filed as active;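 also: kinase came from lysate of stimulated human HepG2 cells; signal reports phosphorylation of biotinylated GST-cJun 1-79 at Ser73 with 10 µM ATP; % is scaled to controls: 0 for no effect and ±100 for the full control effect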); details: JNK3 lysate, c-Jun phosphorylation; series mostly up to 57.1 µM
How it was run: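 Kinase buffer: 20 mM Tris-HCl pH 7.6, 10 mM MgCl2, 1 mM DTT, 0.1 mM Na3VO4, 0.01% Tween-20; ATP 10 uM. Substrate biotin-GST-cJun(1-79), enzyme from activated HepG2 lysates. Detection by Ser73 phospho-antibody AlphaScreen.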

[8] = Cell Viability - N2a (AID 540); details: N2a mouse neuroblastoma cell viability; activity change, negative = cytotoxicity: at 92.2 µM (top of the series);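 also: plate controls were DMSO alone for no effect and tamoxifen control for full effect; nearly all actives have a fitted effect of over 45% in size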
How it was run: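 N2a mouse neuroblastoma, 1500 cells/well, 5 hr settle; compound 40 hr, 37 °C; CellTiter-Glo 20 min RT; luminescence; Hill-fit AC50.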

[9] = Cell Viability - NIH 3T3 (AID 541); details: NIH 3T3 cell viability, qHTS; activity change, negative = cytotoxicity: at 92.2 µM (top of the series);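 also: plate controls were DMSO alone for no effect and tamoxifen positive control for full effect; nearly all actives have a fitted effect of over 25% in size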
How it was run: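 qHTS format; 40 hr compound exposure, 37 °C; CellTiter-Glo luminescence (cellular ATP) read-out after 20 min at RT. Decrease in ATP = cytotoxicity; AC50 from standard Hill fit.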

[10] = Cell Viability - HUV-EC-C (AID 542); details: HUV-EC-C endothelial cell viability, qHTS; series mostly up to 92.2 µM; also: % is scaled to controls: 0 for no effect and ±100 for the full control effect; nearly all actives have a fitted effect of over 35% in size
How it was run: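 Luminescent ATP read-out (CellTiter-Glo, 20 min room temperature) after 40 hr compound treatment of HUV-EC-C cells at 37 °C. Concentration-response data fitted with the standard Hill equation to give AC50; tamoxifen and doxorubicin served as positive controls.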

[11] = Cell Viability - H-4-II-E (AID 543); details: H-4-II-E rat hepatoma viability; series mostly up to 92.2 µM; also: % is scaled to controls: 0 for no effect and ±100 for the full control effect; nearly all actives have a fitted effect of over 35% in size
How it was run: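 qHTS, rat hepatoma H-4-II-E, 1500 cells/well; 40 hr compound exposure, 37 °C; CellTiter-Glo ATP luminescence after 20 min RT; AC50 by standard Hill fit.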

[12] = Cell Viability - SH-SY5Y (AID 544); details: SH-SY5Y neuroblastoma cell viability; viability change, negative = cytotoxic: at 92.2 µM (top of the series); also: nearly all actives have a fitted effect of over 55% in size
How it was run: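 SH-SY5Y, 1500 cells/well, 5 hr pre-incubation 37 °C; cpd 40 hr 37 °C; CellTiter-Glo 20 min RT; luminescence (ATP) read. qHTS concentration-response, Hill fit → AC50. Tamoxifen, doxorubicin as positive controls.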

[13] = Cell Viability - Renal Proximal Tubule (AID 545); details: renal proximal tubule cells viability, primary cells of rat origin; series mostly up to 91.7 µM; also: nearly all actives have a fitted effect of over 40% in size
How it was run: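 Rat renal proximal tubule primary cells, 1000/well, exposed to compounds for 40 hr at 37 °C in complete medium; cellular ATP read by CellTiter-Glo luminescence. AC50 from concentration-response fitted with standard Hill equation.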

[14] = Cell Viability - Mesenchymal (AID 546); details: mesenchymal cells viability, qHTS; series mostly up to 91.7 µM;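 also: cells exposed to compound for 40 hours before reading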
How it was run: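 CellTiter-Glo luminescence (intracellular ATP, 20 min room temperature) after 40 hr compound exposure at 37 °C of 1000 glomerulus-derived human kidney mesenchymal cells/well; AC50 values obtained by fitting qHTS concentration-response data to the Hill equation.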

[15] = Cellular Toxicity (caspase-3) HepG2 (AID 654); details: HepG2 caspase-3 activation, luminescence; series mostly up to 92.2 µM;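 also: cells exposed to compound for 16 hours before reading; 0% = DMSO alone and 100% = caspase signal from 100 µM tamoxifen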
How it was run: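 Luminescent Caspase-Glo 3/7 readout after 16 hr compound exposure of human hepatocellular carcinoma HepG2 cells at 37 °C; qHTS concentration-response, normalized DMSO = 0%, 100 uM tamoxifen = 100%; AC50 by standard Hill equation.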

[16] = Cellular Toxicity (caspase-3) Jurkat (AID 655); details: Jurkat caspase-3 activation, luminescence; caspase-3 activation: at 92.2 µM (top of the series), DMSO = 0%, tamoxifen = 100%;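 also: cells exposed to compound for 16 h at 37 °C before reading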
How it was run: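 Jurkat cells (5000/well) in complete medium exposed 16 h at 37 C; caspase-3/7 activity read by Caspase-Glo luminescence after 20 min at room temperature. Normalized to DMSO and 100 uM tamoxifen; AC50 from Hill fits.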

[17] = Cellular Toxicity (caspase-3) HUV-EC-C (AID 656); details: HUV-EC-C cells, caspase-3 activation (apoptosis), vehicle = 0, 100 µM tamoxifen = 100%; series mostly up to 92.2 µM
How it was run: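 HUV-EC-C cells (1000/well) in complete medium, compound-treated 16 h at 37 °C; caspase-3/7 activity read by Caspase-Glo 3/7 luminescence. Normalized to DMSO (basal) and 100 uM tamoxifen (100%); AC50 from Hill-equation concentration-response fits.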

[18] = Cellular Toxicity (caspase-3) SHSY5Y (AID 657); details: SH-SY5Y caspase-3 activation, DMSO zero, 10 µM staurosporine = 100%; series mostly up to 91.7 µM
How it was run: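 SH-SY5Y human neuroblastoma cells, 1500/well, exposed to compound for 16 hours at 37 °C in complete medium. Caspase-3/7 activity read by Caspase-Glo luminescence after 1 hr at room temperature, normalized to DMSO and 10 uM staurosporine; AC50 from Hill fit.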

[19] = Cellular Toxicity (caspase-3) BJ (AID 658); details: BJ fibroblasts, luminescence, normalized: DMSO 0%, staurosporine 100%; series mostly up to 91.7 µM
How it was run: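 Caspase-Glo 3/7 luminescence, read 1 hr after reagent at room temperature, in normal BJ fibroblasts exposed 16 hours at 37 °C. AC50 values from Hill-equation concentration-response, scaled between DMSO basal and 10 uM staurosporine as 100%.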

[20] = Cellular Toxicity (caspase-3) MRC-5 (AID 659); details: MRC-5 cells, luminescence, normalized: DMSO 0%, 10 µM staurosporine 100%; series mostly up to 91.7 µM
How it was run: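 Luminescent Caspase-Glo 3/7 read-out (1 h, room temperature) after a 16 h, 37 °C compound exposure of MRC-5 lung fibroblasts at 1500 cells/well. Concentration-response AC50 from Hill equation; 0% DMSO, 100% 10 uM staurosporine.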

ON=C1CCCCC1
inactive: Potency [1] > 92 µM | Potency [2] > 92 µM | Potency [3] > 92 µM | Potency [4] > 92 µM | Potency [5] > 92 µM | Potency [6] > 92 µM | outcome [7] | activity change, negative = cytotoxicity [8] 0.317% | Potency [9] | Potency [10] | Potency [11] | Potency [12] | Potency [13] | Potency [14] | Potency [15] | caspase-3 activation [16] -0.266% | outcome [17] | outcome [18] | outcome [19] | outcome [20]

Cc1ccc2ncccc2c1
inactive: Potency [1] > 92 µM | Potency [2] > 92 µM | Potency [3] > 92 µM | Potency [4] > 92 µM | Potency [5] > 92 µM | Potency [6] > 92 µM | outcome [7] | activity change, negative = cytotoxicity [8] 3.92% | Potency [9] | Potency [10] | Potency [11] | Potency [12] | Potency [13] | Potency [14] | Potency [15] | caspase-3 activation [16] 0.555% | outcome [17] | outcome [18] | outcome [19] | outcome [20]

c1ccc(Oc2ccccc2)cc1
inactive: Potency [1] > 92 µM | Potency [2] > 92 µM | Potency [3] > 92 µM | Potency [4] > 92 µM | Potency [5] > 92 µM | Potency [6] > 92 µM | outcome [7] | activity change, negative = cytotoxicity [8] -0.0485% | Potency [9] | Potency [10] | Potency [11] | Potency [12] | Potency [13] | Potency [14] | Potency [15] | caspase-3 activation [16] 0.819% | outcome [17] | outcome [18] | outcome [19] | outcome [20]

O=Cc1ccc(CO)o1
inactive: Potency [1] > 92 µM | Potency [2] > 92 µM | Potency [3] > 92 µM | Potency [4] > 92 µM | Potency [5] > 92 µM | Potency [6] > 92 µM | outcome [7] | activity change, negative = cytotoxicity [8] 1.46% | Potency [9] | Potency [10] | Potency [11] | Potency [12] | Potency [13] | Potency [14] | Potency [15] | caspase-3 activation [16] -0.436% | outcome [17] | outcome [18] | outcome [19] | outcome [20]

CC(=O)Nc1ccc(N)cc1
inactive: Potency [1] > 92 µM | Potency [2] > 92 µM | Potency [3] > 92 µM | Potency [4] > 92 µM | Potency [5] > 92 µM | Potency [6] > 92 µM | outcome [7] | activity change, negative = cytotoxicity [8] 4.55% | Potency [9] | Potency [10] | Potency [11] | Potency [12] | Potency [13] | Potency [14] | Potency [15] | caspase-3 activation [16] 0.0249% | outcome [17] | outcome [18] | outcome [19] | outcome [20]
